Data published in PubChem BioAssay AID1159580 (chemical genetic matrix, 2015).
Hit rate of the full screen: of about 5,500 compounds, about 2,000 (36%) were called active. About 18% were inconclusive and are not listed. Rule as the data show it: active = normalized growth mostly below about 0.91 (no sharp cut-off); inconclusive = no clear call, values can overlap the other calls; inactive = mostly above about 0.92. The list shows a part of the results.

Experiment: chemical genetic growth profiling, strain panel (AID 1159580);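 also: tested at 20 µM; growth read once vehicle control cultures reached saturation at 30 °C; 1 = growth at the plate median or of vehicle wells; lower values mean less growth of the strain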
Conditions: S. cerevisiae deletion strains, growth OD
[1] = locus YBL105C, strain PKC1, hits give low values
[2] = locus YBR135W, strain CKS1, hits give low values
[3] = locus YBR136W, strain MEC1, hits give low values
[4] = locus YBR160W, strain CDC28, hits give low values
[5] = locus YDL017W, strain CDC7, hits give low values
[6] = locus YDL028C, strain MPS1, hits give low values
[7] = locus YDL108W, strain KIN28, hits give low values
[8] = locus YDL214C, strain PRR2, hits give low values
[9] = locus YDR052C, strain DBF4, hits give low values
[10] = locus YDR226W, strain ADK1, hits give low values
[11] = locus YDR477W, strain SNF1, hits give low values
[12] = locus YER123W, strain YCK3, hits give low values
[13] = locus YER133W, strain GLC7, hits give low values
[14] = locus YFR003C, strain YPI1, hits give low values
[15] = locus YFR019W, strain FAB1, hits give low values
[16] = locus YFR028C, strain CDC14, hits give low values
[17] = locus YGR040W, strain KSS1, hits give low values
[18] = locus YGR052W, strain FMP48, hits give low values
[19] = locus YGR092W, strain DBF2, hits give low values
[20] = locus YHR030C, strain SLT2, hits give low values
[21] = locus YHR079C, strain IRE1, hits give low values
[22] = locus YHR082C, strain KSP1, hits give low values
[23] = locus YHR205W, strain SCH9, hits give low values
[24] = locus YIL147C, strain SLN1, hits give low values
[25] = locus YJL095W, strain BCK1, hits give low values
[26] = locus YJL128C, strain PBS2, hits give low values
[27] = locus YJL157C, strain FAR1, hits give low values
[28] = locus YJR016C, strain ILV3, hits give low values
[29] = locus YJR066W, strain TOR1 (second series), hits give low values
[30] = locus YJR066W, strain TOR1, hits give low values
[31] = locus YKL048C, strain ELM1, hits give low values
[32] = locus YKL067W, strain YNK1, hits give low values
[33] = locus YKL101W, strain HSL1, hits give low values
[34] = locus YKL203C, strain TOR2, hits give low values
[35] = locus YLR113W, strain HOG1, hits give low values
[36] = locus YLR133W, strain CKI1, hits give low values
[37] = locus YLR403W, strain SFP1, hits give low values
[38] = locus YML070W, strain DAK1, hits give low values
[39] = locus YMR001C, strain CDC5, hits give low values
[40] = locus YMR205C, strain PFK2 (second series), hits give low values
[41] = locus YNL006W, strain LST8, hits give low values
[42] = locus YNL020C, strain ARK1, hits give low values
[43] = locus YNL161W, strain CBK1, hits give low values
[44] = locus YNL183C, strain NPR1, hits give low values
[45] = locus YNL207W, strain RIO2, hits give low values
[46] = locus YNL222W, strain SSU72, hits give low values
[47] = locus YNL307C, strain MCK1 (second series), hits give low values
[48] = locus YOL136C, strain PFK27, hits give low values
[49] = locus YOR061W, strain CKA2, hits give low values
[50] = locus YOR119C, strain RIO1, hits give low values
[51] = locus YOR231W, strain MKK1, hits give low values
[52] = locus YOR329C, strain SCD5, hits give low values
[53] = locus YPL031C, strain PHO85, hits give low values
[54] = locus YPL153C, strain RAD53, hits give low values
[55] = locus YPL204W, strain HRR25, hits give low values
[56] = locus YPL209C, strain IPL1, hits give low values
[57] = locus YPL256C, strain CLN2, hits give low values
[58] = locus YPR025C, strain CCL1, hits give low values
[59] = locus YPR106W, strain ISR1, hits give low values
[60] = locus YPR111W, strain DBF20, hits give low values
[61] = strain NNK1, hits give low values
[62] = locus YAR019C, strain CDC15, hits give low values
[63] = locus YDL101C, strain DUN1, hits give low values
[64] = locus YDL132W, strain cdc53, hits give low values
[65] = locus YDR054C, strain cdc34, hits give low values
[66] = locus YFL009W, strain cdc4, hits give low values
[67] = locus YFL029C, strain CAK1, hits give low values
[68] = locus YKL193C, strain SDS22, hits give low values
[69] = locus YMR277W, strain FCP1, hits give low values
[70] = locus YOL078W, strain AVO1, hits give low values
[71] = strain TSCII, hits give low values

Measured: normalized growth

Oc1c(Br)cc(Br)cc1C=Nc1ccccn1
active: [8] 0.221 | [11] 0.417 | [12] 0.119 | [13] 0.288 | [15] 0.111 | [17] 0.437 | [18] 0.179 | [19] 0.16 | [20] 0.133 | [21] 0.135 | [22] 0.161 | [23] 0.118 | [25] 0.132 | [27] 0.165 | [29] 0.368 | [30] 0.141 | [31] 0.55 | [32] 0.213 | [33] 0.375 | [34] 0.348 | [35] 0.154 | [36] 0.165 | [37] 0.167 | [38] 0.113 | [40] 0.211 | [41] 0.895 | [42] 0.14 | [44] 0.146 | [47] 0.23 | [48] 0.116 | [49] 0.114 | [50] 0.341 | [51] 0.12 | [53] 0.296 | [54] 0.23 | [55] 0.304 | [57] 0.155
inactive: [1] 0.969 | [2] 0.965 | [3] 0.967 | [4] 0.965 | [5] 0.958 | [6] 0.96 | [7] 0.978 | [9] 0.968 | [10] 0.989 | [14] 0.952 | [16] 0.984 | [24] 0.965 | [26] 0.937 | [28] 0.974 | [39] 0.962 | [43] 0.968 | [45] 0.965 | [46] 0.96 | [52] 0.963 | [56] 0.967 | [58] 0.968 | [59] 0.962 | [60] 0.953 | [61] 0.947

Oc1c(Cl)cc(Cl)cc1C=Nc1ccc(Sc2ccccc2)nc1Sc1ccccc1
inactive: [62] 0.938 | [1] 0.958 | [2] 0.954 | [3] 0.954 | [4] 0.954 | [5] 0.956 | [6] 0.922 | [63] 0.97 | [7] 0.945 | [64] 0.95 | [9] 0.968 | [65] 0.95 | [10] 0.956 | [12] 0.7 | [66] 0.945 | [67] 0.943 | [14] 0.955 | [15] 0.916 | [16] 0.942 | [18] 0.616 | [24] 0.939 | [26] 0.913 | [28] 0.961 | [29] 0.771 | [68] 0.945 | [34] 0.748 | [38] 0.727 | [39] 0.943 | [69] 0.929 | [41] 0.942 | [43] 0.957 | [44] 0.606 | [45] 0.962 | [46] 0.938 | [70] 0.955 | [48] 0.693 | [52] 0.948 | [56] 0.951 | [58] 0.95 | [59] 0.956 | [60] 0.941 | [61] 0.965 | [71] 0.95
active: [8] 0.675 | [11] 0.6 | [13] 0.635 | [17] 0.684 | [19] 0.217 | [20] 0.322 | [21] 0.472 | [22] 0.599 | [23] 0.462 | [25] 0.414 | [27] 0.56 | [30] 0.482 | [31] 0.734 | [32] 0.584 | [33] 0.674 | [35] 0.667 | [36] 0.585 | [37] 0.49 | [40] 0.59 | [42] 0.566 | [47] 0.517 | [49] 0.392 | [50] 0.652 | [51] 0.509 | [53] 0.598 | [54] 0.535 | [55] 0.577 | [57] 0.619

Oc1c(Br)cc(Br)cc1/C=N\n1cnnc1
active: [8] 0.588 | [11] 0.308 | [12] 0.452 | [13] 0.483 | [17] 0.391 | [18] 0.323 | [19] 0.116 | [20] 0.307 | [21] 0.246 | [22] 0.32 | [23] 0.0783 | [25] 0.26 | [27] 0.412 | [30] 0.287 | [31] 0.289 | [32] 0.503 | [33] 0.225 | [34] 0.244 | [35] 0.369 | [36] 0.305 | [37] 0.122 | [38] 0.606 | [40] 0.355 | [42] 0.259 | [44] 0.354 | [47] 0.138 | [48] 0.517 | [49] 0.15 | [50] 0.237 | [51] 0.316 | [53] 0.303 | [54] 0.416 | [55] 0.348 | [57] 0.462 | [61] 0.289
inactive: [62] 0.938 | [1] 0.942 | [2] 0.943 | [3] 0.943 | [4] 0.958 | [5] 0.943 | [6] 0.941 | [63] 0.915 | [7] 0.945 | [64] 0.947 | [9] 0.947 | [65] 0.933 | [10] 0.947 | [66] 0.954 | [67] 0.949 | [14] 0.945 | [15] 0.791 | [16] 0.958 | [24] 0.907 | [28] 0.951 | [29] 0.728 | [68] 0.943 | [39] 0.903 | [69] 0.931 | [41] 0.927 | [43] 0.944 | [45] 0.942 | [46] 0.944 | [70] 0.926 | [52] 0.934 | [56] 0.95 | [58] 0.946 | [59] 0.918 | [60] 0.918 | [71] 0.938
